From ChEMBL document CHEMBL3988442, “University of Dundee, Small-Polar-MMV Screening Library” (2021)
Among all 48,000 compounds or so, about 13,000 (27%) showed an effect of 50% or more. The list shows a part of the results.

System: Wolbachia pipientis
Experiment: Anti-Wolbachia Cell-Based Screen
Type: functional
Parameters: scale not given: in the data most compounds retested in dose-response had high values
Conditions: 5 µM

SMILES | Percent Effect
CNc1cnc(CC2COCCN(Cc3ccccc3)C2)cn1 (centres undefined) | 100%
CC(C)Cn1cnnc1C1CCCN1C(=O)OC(C)(C)C (centres undefined) | 4.117%
CCOC[C@H]1CC[C@H]2[C@H](CCN2C(=O)c2ccncc2F)O1.O=C(O)C(F)(F)F | 0.195%
CCC(C)(C)NC(=O)C1CC(=O)N(CC2CC2)C1 (centres undefined) | 3.552%
COCCN1CC[C@@H]2O[C@H](COCc3csc(C)n3)CC[C@@H]21.O=C(O)C(F)(F)F | 5.526%
O=C(C[S+]([O-])Cc1ccc(F)cc1Cl)NC1CCCC1 (centres undefined) | 9.339%
CCn1c(C)cc(C(=O)N2CCCC(n3nc(C)nc3C)C2)c1C (centres undefined) | -3.865%
N#Cc1ccc(CN2CC3(CCCCN3c3cccnc3)CC2=O)cc1.O=C(O)C(F)(F)F (centres undefined) | -4.907%
CC(=O)c1ccc(N2CCN(C(=O)c3cc(C(C)C)nn3C)CC2)cc1 | -2.718%
Cc1noc(C)c1-c1nc(C2CCCN(CCC(N)=O)C2)ccc1CO (centres undefined) | 98.23%
Cc1ccc(C(=O)N(Cc2cccnc2)C[C@@H]2CCC(=O)N2)s1 | 6.518%
Cc1cc(C(=O)NCC2Cn3nnc(C)c3CO2)no1 (centres undefined) | 3.49%
CC(C)OC(=O)c1ccc(Cl)c(NC(=O)NCCN2CCOCC2)c1 | -2.134%
O=C(NC1CC1)N1CCOCC2(C1)CN(c1ccccc1)C(=O)CO2 (centres undefined) | 106.4%
CC(=O)N[C@@H]1CN(C2CCN(c3cccc(C)c3C)CC2)C[C@H]1C(C)C | -7.453%
Cc1cnn(CC2CN(Cc3nnc(C4CC4)n3C)CCO2)c1 (centres undefined) | 99.89%
O=C(O)c1nc(SCc2ccc(F)cc2)ncc1Br | 202.4%
Cc1nc(C(=O)NC2CCN(CCOc3ccc(Br)cc3)CC2)cs1 | 6.734%
O=C(c1ncoc1C1CCCO1)N1CCCC2(CCCCC2)C1 (centres undefined) | -7.896%
COC1CCCN(C(=O)Nc2nc(C)n(C)n2)C1 (centres undefined) | -6.454%
O=c1[nH]c(N2CC(O)C2)nc2c1cnn2-c1ccccc1 | 21.25%
Cc1ccc(NC(=O)NCC2(N3CCOCC3)CCSC2)c(C)c1 (centres undefined) | -11.49%
COc1ccc(C(=O)N(C)Cc2cccc(C#N)c2)c(OC)c1OC | 5.74%

SMILES | Percent Effect
CCOC(=O)CNC(=O)N1CCC(OC)c2ccccc2N(C)C(=O)C1 (centres undefined) | 109.7%
CN1CC2(CCN(CCCOCc3ccccc3)CC2)OC1=O | 106.4%
Cc1noc(C)c1C(=O)NCCN1CCN(S(C)(=O)=O)CC1 | 1.414%
CN(Cc1cc(C2CC2)[nH]n1)Cc1cc2ccc(F)cc2[nH]c1=O | -8.263%
C[C@@H]1CN(Cc2ccccc2F)CC(C(N)=O)O1 (some centres undefined) | 1.23%
CCOCc1cnc2n1CCN(C(=O)Cc1ccccn1)C2C.O=C(O)C(F)(F)F (centres undefined) | -0.9872%
Cc1cncc(C(=O)N2CCNCC2C(=O)NCc2ccncc2)c1 (centres undefined) | -0.08971%
O=S(=O)(c1cccc(F)c1)N1CCCCC1c1ccn[nH]1 (centres undefined) | 127.9%
Cc1cc(C)n(-c2ccc(C(=O)NCC(CO)Cc3cccs3)cc2)n1 (centres undefined) | 87.25%
CCN(Cc1noc(C)n1)C(=O)CCc1scnc1C | 1.92%
c1c(CN2CCOCC2)nc2n1CCN(CC1CC1)C2 | 101.8%
O=C(NCc1cccnc1)C1=NN(c2ccccc2)C(=O)CN1 | -0.2289%
O=C(CN(Cc1cccnc1)CC1CCCO1)Nc1ccc(F)cc1 (centres undefined) | -1.761%
CCn1nnc2c1C(COC)CN(Cc1ccsc1)C2.O=C(O)C(F)(F)F (centres undefined) | -6.299%
Cn1cc(CN2CC[C@H]3O[C@H](C(=O)NC4CC4)CC[C@H]32)c2ccccc21.O=C(O)C(F)(F)F | -3.833%
COc1ccc(CN(Cc2cn(C)nc2C)CC2CCCO2)c(OC)c1 (centres undefined) | 138%
Cl.O=C(NC[C@@]1(COc2cnccn2)C[C@@H](O)[C@@H](O)C1)C1CCCC1 | -8.405%
NC(=O)COc1ccc(CN2CC[C@@]3(O)CCCC[C@H]3C2)cc1Cl | 11.68%
COc1ccc(C(CNS(=O)(=O)c2cn(C)nc2C)N2CCCC2)cc1.Cl (centres undefined) | 105.6%
CC(=O)c1cccc(-c2nc3c([nH]2)CCNC3)c1F | -6.254%
COc1nc(C)c(C(=O)N2CCN(c3ncccc3C)CC2)s1 | -23.23%
Cc1nc(C)n(CCCNc2ncnc(C)c2C)n1 | -4.271%
CCN(CC)Cc1ccccc1NCc1c(C)noc1C | -28.25%

SMILES | Percent Effect
Cc1cccc(CN2CCC3(CCCN(C(=O)CN(C)C)C3)C2=O)n1 (centres undefined) | 1.32%
CC(C)c1cc(CNC(=O)Nc2cc(F)cc(N3CCCC3)c2)on1 | -22.89%
COC1CCN(S(=O)(=O)N2CC(c3ccccc3)C(C)(C)C2)CC1 (centres undefined) | 17.09%
CCc1nc2c(c(N3CCOCC3)n1)CCN(C(=O)c1ccon1)CC2 | 0.9669%
O=C(CN1CCCC(c2ncc[nH]2)C1)NCC(F)(F)F (centres undefined) | -4.538%
COCCOC(=O)N1CCC(c2nccn2CC2CC2)CC1 | 0.7863%
O=C(Nc1ccc2scnc2c1)N1CCN([C@H]2CCCC[C@@H]2O)CC1 | -4.588%
Cc1nnc(C(C)N2CCN(Cc3noc(C(C)(C)C)n3)CC2)o1 (centres undefined) | 6.078%
CCCC(Nc1nc(COCC)nc2c1CCNCC2)c1nccn1C (centres undefined) | 3.628%
Cc1cnn(C2CN(Cc3ccc4c(c3)OCCO4)C2)c1 | 4.221%
COCCC1(CO)CCCN(Cc2ccc(C(F)(F)F)cc2)C1 (centres undefined) | -12.26%
CCN1CCc2onc(CNc3ncccn3)c2C1 | 1.38%
COCCC1CCCCN1Cc1nc(C2CC2)no1 (centres undefined) | -11.16%
Cc1noc(C(C)C)c1C(=O)NCC1CCN(c2ccccc2)C1 (centres undefined) | -7.701%
O=C(Nc1cccnc1)C1Cc2nc(-c3ccsc3)sc2N1CC1CC1.O=C(O)C(F)(F)F (centres undefined) | 52.78%
CO[C@@H]1CCN(c2ncccn2)[C@H]1Cc1ccccc1 | -5.923%
CC(C)c1nn(C)c(N(C)C)c1CNCc1ccc2c(c1)OCO2 | -1.149%
CC(C)(C)OC(=O)NCCNC(=O)c1cnc(-c2ccccc2)nc1 | -9.911%
Cc1cc(C)n(C2CCCN(C(=O)CN(C)c3cnccn3)C2)n1 (centres undefined) | -4.644%
CN1CCN(C(=O)c2ccc(=O)n(C)c2)Cc2ccccc21 | -3.616%
CCc1nc(CN(C)C2CCN(CCOc3ccccc3)C2)no1 (centres undefined) | 109.8%
CCN1CCN(C(=O)Cn2nc(C(F)(F)F)c(Br)c2C2CC2)CC1 | 81.51%
Cc1cccc(CSc2ncc(Br)c(C(=O)O)n2)c1 | 160.3%
